Assay results from PubChem BioAssay (NCATS).
Unmarked numbers belong to inactive results. Results filed as inconclusive are left out. A call without a number means that no potency is given here. Activity calls are given as the source filed them. Unless noted, calls come from the whole dose curve; as a rule, active = well fitted curve in the direction sought with a large enough effect; inconclusive = small, poorly fitted or top-dose-only effect, or another doubt; inactive = no such curve, though single readings can be large; an effect the other way counts as inactive or inconclusive. Residues, ends and D or L forms follow the SMILES beside them. *: point of attachment. Cbz = O=C(OCc1ccccc1)*

What was measured:
[1] = molecular target: T1, Hexokinase-4 (Homo sapiens) + Glucokinase regulatory protein (Homo sapiens) (UniProt P35557+Q14397); test: qHTS assay for inhibitors of recombinant human GCK-GKRP interaction: ADP-Glo assay (AID 743206)
Summary of the method: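 GST-GCK and FLAG-GKRP (15 nM each in the dispensed mix, with 2 uM S6P) react with 0.4 mM ATP and 5 mM glucose (final) in Hepes pH 7.6 for 60 min at room temperature. ADP is measured by ADP-Glo luminescence.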

[2] = molecular target: T1, Hexokinase-4 (Homo sapiens) + Glucokinase regulatory protein (Homo sapiens); test: qHTS assay for inhibitors of recombinant human GCK-GKRP interaction: HTRF assay (AID 743207)
Summary of the method: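 Steps: dispense GCK–GKRP complex (5 nM each, GST- and FLAG-tagged) with 2 uM S6P; pin in compounds; add XL665/Eu-cryptate-labelled antibodies; incubate 60 min at room temperature; read time-resolved FRET at 665 and 615 nm.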

[3] = qHTS Assay for Identifying Gametocytocidal Compounds (AID 743244); note: potency is the fitted concentration of half-maximal effect;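 for max response: actives lower the fluorescent signal which means gametocytes are killed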; details: P. falciparum 3D7 stage III-V gametocytes, alamarBlue, 72 h; max response: stronger effect = lower value
Summary of the method: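 Stage III–V gametocytes of P. falciparum 3D7 were seeded at 20,000 cells/well onto pre-dispensed compounds. After 72 h, 37 °C, 5% CO2, alamarBlue was added for another 24 h.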

[4] = qHTS assay for measurement of the activity of small molecule inhibitors on Zika virus induced Caspase-3 activity in human iPSC derived neural progenitor cells (hNPCs) (AID 1224857); note: nearly all actives have a fitted effect of over 65% in size
Summary of the method: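 Values are percent inhibition of virus-induced caspase-3/7 signal, scaled between uninfected cells and ZIKV-infected cells. Infection used 2 FFU/cell for 6 h after 1 h compound exposure.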

[5] = qHTS assay for measurement of the activity of small molecule inhibitors on Zika virus induced Caspase-3 activity in human astrocytoma cells (AID 1224859)
Summary of the method: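 Compound added 1 h pre-infection; ZIKV 2 FFU/cell on SNB-19 cells, 6 h, 37 C/5% CO2. Caspase-Glo 3/7 luminescence; values as % inhibition of ZIKV-induced caspase activity.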

[6] = Natriuretic polypeptide receptor (hNpr1) antagonism - Pilot counterscreen GloSensor control cell line (AID 1347045; calls by dose curve; note: potency is the fitted concentration of half-maximal effect)
Summary of the method: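 This counterscreen uses HEK293 cells expressing the GIP/pGS-40F cGMP biosensor. Compound-treated cells are challenged with 50 uM sodium nitroprusside, and the luciferase signal is compared before and after stimulation.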

[7] = molecular target: Atrial natriuretic peptide receptor 1 (Homo sapiens) (UniProt P16066); test: Natriuretic polypeptide receptor (hNpr1) antagonism - Pilot screen (AID 1347049; calls by dose curve;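 note: agonist-evoked cGMP luminescence read 20 min after hNppA addition; series mostly up to about 58 µM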)
Summary of the method: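 HEK293 cells expressing hNpr1 and GloSensor cGMP luciferase, 1500/well, loaded with 2% GloSensor reagent 2 h, compound 30 min at room temperature; luminescence read before and 20 min after 0.1 nM hNppA stimulation.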

[8] = molecular target: T1, Hexokinase-4 (Homo sapiens) + Glucokinase regulatory protein (Homo sapiens); test: qHTS assay for inhibitors of recombinant human GCK-GKRP interaction: Diaphorase-coupled assay (AID 743205)
Summary of the method: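 Inhibitors of the GCK–GKRP complex relieve GKRP suppression of GCK, detected through a G6PDH–diaphorase cascade reducing resazurin. Human GST-GCK and FLAG-GKRP are used at 10 nM with 5 mM glucose and 0.4 mM ATP.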

[9] = molecular target: Atrial natriuretic peptide receptor 2 (Homo sapiens) (UniProt P20594); test: Natriuretic polypeptide receptor (hNpr2) antagonism - Pilot subtype selectivity assay (AID 1347050; calls by dose curve)
Summary of the method: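 HEK293 cells expressing hNpr2 and a GloSensor cGMP luciferase sensor, 1500/well, preloaded 2 h with 2% GloSensor reagent, compound 30 min, then 1 nM hNppC for 20 min. Antagonism from luminescence after versus baseline pre-read; LOPAC in 1:5 titrations.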

[10] = qHTS assay for cell viability of HEK293 cells (AID 743288); details: ATP luminescence (CellTiter-Glo), 18 h; max response: stronger effect = lower value; note: nearly all actives have a fitted effect of over 50% in size; note: potency is the fitted concentration of half-maximal effect
Summary of the method: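 The Tox21 protocol used parental HEK293 cells treated for 18 h at 37 C with compounds delivered by pintool; ATP-coupled luminescence after 30 min at room temperature gave viability.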

[11] = qHTS assay for cell viability of the p53RE-bla HCT-116 cell line (AID 743292); note: nearly all actives have a fitted effect of over 55% in size; note: potency is the fitted concentration of half-maximal effect
Summary of the method: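 Compound-exposed HCT-116 (p53RE-bla) cells, 4,000 per well, were kept 16 h at 37 C following a 5 h preincubation. Cell number was estimated from total ATP by CellTiter-Glo luminescence read after 30 min at room temperature.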

T1 sequence (P35557 whole entry, looked up): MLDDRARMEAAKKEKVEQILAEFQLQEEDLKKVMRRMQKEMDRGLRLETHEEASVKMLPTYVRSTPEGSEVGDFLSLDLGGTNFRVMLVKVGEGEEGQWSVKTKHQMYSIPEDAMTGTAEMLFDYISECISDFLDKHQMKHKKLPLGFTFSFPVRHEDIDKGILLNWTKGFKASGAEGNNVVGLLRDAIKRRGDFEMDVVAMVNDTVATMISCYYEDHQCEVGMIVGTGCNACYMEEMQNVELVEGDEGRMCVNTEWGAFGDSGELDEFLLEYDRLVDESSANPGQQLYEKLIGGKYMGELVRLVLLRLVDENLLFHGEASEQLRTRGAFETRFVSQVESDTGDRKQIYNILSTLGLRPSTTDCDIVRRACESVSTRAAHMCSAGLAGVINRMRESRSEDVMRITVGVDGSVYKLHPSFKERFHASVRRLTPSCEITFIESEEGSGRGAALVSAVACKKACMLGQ
T1 sequence (Q14397 whole entry, looked up): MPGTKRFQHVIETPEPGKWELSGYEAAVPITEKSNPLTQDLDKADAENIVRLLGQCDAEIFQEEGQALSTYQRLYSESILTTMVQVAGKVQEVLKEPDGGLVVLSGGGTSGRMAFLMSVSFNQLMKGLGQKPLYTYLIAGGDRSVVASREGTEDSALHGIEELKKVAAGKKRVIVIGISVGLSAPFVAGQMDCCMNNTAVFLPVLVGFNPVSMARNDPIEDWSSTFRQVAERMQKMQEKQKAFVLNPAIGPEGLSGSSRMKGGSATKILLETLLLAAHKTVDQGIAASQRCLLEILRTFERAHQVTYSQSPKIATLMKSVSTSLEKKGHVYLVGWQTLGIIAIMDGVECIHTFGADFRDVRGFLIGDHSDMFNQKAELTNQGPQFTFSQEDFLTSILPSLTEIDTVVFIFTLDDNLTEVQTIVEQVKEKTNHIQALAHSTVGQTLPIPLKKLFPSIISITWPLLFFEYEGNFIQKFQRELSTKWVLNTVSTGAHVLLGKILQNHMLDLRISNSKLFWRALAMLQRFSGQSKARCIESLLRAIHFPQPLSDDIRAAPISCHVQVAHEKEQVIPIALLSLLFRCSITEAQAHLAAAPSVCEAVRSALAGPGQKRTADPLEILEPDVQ
Chain of Atrial natriuretic peptide receptor 1 (Homo sapiens) (P16066 whole entry, looked up): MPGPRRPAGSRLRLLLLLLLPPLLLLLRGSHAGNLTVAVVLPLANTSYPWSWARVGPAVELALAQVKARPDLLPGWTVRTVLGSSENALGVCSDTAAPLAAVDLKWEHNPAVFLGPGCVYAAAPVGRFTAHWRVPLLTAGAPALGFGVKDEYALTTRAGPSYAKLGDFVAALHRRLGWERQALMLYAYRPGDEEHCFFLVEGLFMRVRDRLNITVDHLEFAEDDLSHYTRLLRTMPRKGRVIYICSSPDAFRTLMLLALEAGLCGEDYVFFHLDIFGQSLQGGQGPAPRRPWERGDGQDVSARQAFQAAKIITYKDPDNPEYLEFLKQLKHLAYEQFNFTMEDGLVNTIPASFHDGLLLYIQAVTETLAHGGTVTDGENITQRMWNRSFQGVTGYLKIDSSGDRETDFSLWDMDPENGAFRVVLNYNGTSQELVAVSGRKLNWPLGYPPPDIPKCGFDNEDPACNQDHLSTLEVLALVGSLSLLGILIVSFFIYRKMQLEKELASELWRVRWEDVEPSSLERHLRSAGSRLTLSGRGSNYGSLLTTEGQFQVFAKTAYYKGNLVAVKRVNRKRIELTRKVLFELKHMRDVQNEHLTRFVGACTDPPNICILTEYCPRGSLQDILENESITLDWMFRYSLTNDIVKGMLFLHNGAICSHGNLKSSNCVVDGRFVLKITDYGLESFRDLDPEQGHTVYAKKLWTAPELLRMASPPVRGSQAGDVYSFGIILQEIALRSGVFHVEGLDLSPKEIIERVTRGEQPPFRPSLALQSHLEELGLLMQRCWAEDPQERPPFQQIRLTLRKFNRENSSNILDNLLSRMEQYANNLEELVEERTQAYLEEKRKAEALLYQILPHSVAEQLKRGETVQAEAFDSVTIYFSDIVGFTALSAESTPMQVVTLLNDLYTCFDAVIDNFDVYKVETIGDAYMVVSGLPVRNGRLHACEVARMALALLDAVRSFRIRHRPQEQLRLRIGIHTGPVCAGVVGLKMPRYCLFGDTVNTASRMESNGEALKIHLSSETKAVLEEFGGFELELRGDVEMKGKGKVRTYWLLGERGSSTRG
Chain of Atrial natriuretic peptide receptor 2 (Homo sapiens) (P20594 whole entry, looked up): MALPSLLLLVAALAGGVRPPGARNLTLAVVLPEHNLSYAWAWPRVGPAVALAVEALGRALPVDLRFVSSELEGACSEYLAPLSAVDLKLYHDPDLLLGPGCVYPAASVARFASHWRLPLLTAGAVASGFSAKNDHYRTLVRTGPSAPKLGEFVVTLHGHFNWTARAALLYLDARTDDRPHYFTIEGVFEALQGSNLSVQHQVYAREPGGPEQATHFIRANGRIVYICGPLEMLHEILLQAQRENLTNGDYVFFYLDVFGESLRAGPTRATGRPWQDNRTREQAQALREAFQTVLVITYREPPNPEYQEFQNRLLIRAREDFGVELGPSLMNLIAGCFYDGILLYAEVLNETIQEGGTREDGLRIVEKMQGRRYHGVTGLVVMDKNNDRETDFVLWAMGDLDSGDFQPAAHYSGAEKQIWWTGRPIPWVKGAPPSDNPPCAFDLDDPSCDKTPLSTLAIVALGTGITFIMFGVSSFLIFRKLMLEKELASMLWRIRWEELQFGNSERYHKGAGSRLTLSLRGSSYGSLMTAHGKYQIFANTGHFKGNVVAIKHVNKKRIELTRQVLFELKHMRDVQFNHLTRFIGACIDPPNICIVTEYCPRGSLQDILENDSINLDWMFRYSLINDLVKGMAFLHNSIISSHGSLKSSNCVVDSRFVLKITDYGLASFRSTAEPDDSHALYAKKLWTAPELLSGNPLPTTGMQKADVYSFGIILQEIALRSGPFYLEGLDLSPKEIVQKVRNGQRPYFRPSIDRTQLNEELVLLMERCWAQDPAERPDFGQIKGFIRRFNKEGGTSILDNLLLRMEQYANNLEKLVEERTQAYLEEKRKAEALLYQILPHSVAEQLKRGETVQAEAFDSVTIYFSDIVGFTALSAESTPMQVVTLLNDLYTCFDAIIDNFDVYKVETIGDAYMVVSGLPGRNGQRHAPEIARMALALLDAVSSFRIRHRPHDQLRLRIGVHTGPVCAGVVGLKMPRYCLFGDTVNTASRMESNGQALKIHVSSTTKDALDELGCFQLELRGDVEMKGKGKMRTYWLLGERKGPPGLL

Row | SMILES | Potency [1] | Potency [2] | max response [3] [%] | Potency [4] | Potency [5] | Potency [6] | Potency [7] | Potency [8] | Potency [9] | max response [10] [%] | Potency [11] | Potency [3] | Potency [10]
1 | COc1ccccc1N1CCN(CCCNc2c(C)c(=O)n(C)c(=O)n2C)CC1 | inactive | inactive | -1.96 | inactive | inactive | inactive | inactive |  |  |  |  |  | 
2 | Nc1nc2[nH]c(=O)cnc2c(=O)[nH]1 | inactive | inactive | 4 | inactive | inactive | inactive | inactive | inactive |  |  |  |  | 
3 | N[C@@H](CS(=O)O)C(=O)O | inactive | inactive | 27.3 | inactive | inactive | inactive | inactive | inactive |  |  |  |  | 
4 | CCCC(=O)NCCc1c2n(c3ccc(OC)cc13)CCCc1ccccc1-2 | inactive | inactive |  | inactive | inactive | inactive |  | inactive | inactive |  |  |  | 
5 | CCC1(O)CC2CN(CCc3c([nH]c4ccccc34)[C@@](C(=O)OC)(c3cc4c(cc3OC)N(C=O)C3[C@]45CCN4CC=C[C@@](CC)([C@@H](OC(C)=O)[C@]3(O)C(=O)OC)[C@H]45)C2)C1 (some centres not stated) | inactive | inactive |  | inactive | inactive | inactive | inactive |  |  |  |  |  | 
6 | COc1ccc(CCn2nnnc2C2(c3ccc(C)cc3)CC2)cc1 | inactive | inactive | 13.1 | inactive | inactive | inactive |  |  | inactive |  |  |  | 
7 | NC/C=C\C(=O)O | inactive | inactive | 7.58 | inactive | inactive | inactive | inactive | inactive |  |  |  |  | 
8 | CC1=C(/C=C/C(C)=C/C=C/C(C)=C\C(=O)O)C(C)(C)CCC1 | inactive | inactive |  | inactive | inactive | inactive | inactive | inactive |  | 0.628 | inactive |  | 
9 | CCCOC(=O)c1c(-c2ccccc2)nc(CC)c(C(=O)SCC)c1CCC | inactive | inactive | 9.8 | inactive | inactive | inactive |  | inactive | inactive |  |  |  | 
10 | O=C(O)c1cccnc1C(=O)O | inactive | inactive | 4.44 | inactive | inactive | inactive | inactive | inactive |  |  |  |  | 
11 | Oc1ccc(/C=C/c2ccc(/C=C/c3ccc(O)cc3)c(Br)c2)cc1 | inactive | inactive |  | inactive | inactive | inactive |  | inactive | inactive |  |  |  | 
12 | CC(C)[C@H](NC(=O)OCc1ccccc1)C(=O)N[C@H](C=O)Cc1ccccc1 (Cbz-Val-Phe-aldehyde) | inactive | inactive | 7.9 | inactive | inactive | inactive | inactive | inactive |  |  |  |  | 
13 | O=C(O)CCC/C=C\C[C@@H]1[C@@H](/C=C/[C@H](O)C2Cc3ccccc3C2)[C@@H](F)C[C@@H]1O | inactive | inactive | -7.09 | inactive | inactive | inactive | inactive |  |  |  |  |  | 
14 | COc1ccc(C(=O)NCc2cccnc2)cc1C(=O)NCc1cccnc1 | inactive | inactive | 22.9 | inactive | inactive | inactive |  | inactive |  |  |  |  | 
15 | N#C/C(=C\c1ccc(O)c(O)c1)C(=O)NCCc1ccccc1 | inactive | inactive |  | inactive | inactive | inactive |  | inactive | inactive |  |  |  | 
16 | CC(=O)SC1CC2=CC(=O)CC[C@]2(C)C2CC[C@@]3(C)C(CC[C@@]34CCC(=O)O4)C12 (some centres not stated) | inactive | inactive | 7.64 | inactive | inactive | inactive | inactive | inactive |  |  |  |  | 

Row | SMILES | Potency [1] | Potency [2] | max response [3] [%] | Potency [4] | Potency [5] | Potency [6] | Potency [7] | Potency [8] | Potency [9] | max response [10] [%] | Potency [11] | Potency [3] | Potency [10]
17 | O=C(O)Cc1ccc(O)c(O)c1 | inactive | inactive |  | inactive | inactive | inactive | inactive |  |  |  |  |  | 
18 | CC(C)NCC(O)COc1ccc(CC(N)=O)cc1 (configuration not stated) | inactive | inactive | 27.5 | inactive | inactive | inactive | inactive | inactive |  |  |  |  | 
19 | CNCCc1cnc(CCC(c2ccccc2)c2ccccc2)[nH]1 | inactive | inactive |  | inactive | inactive | inactive | inactive |  |  |  |  | 1.26 µM (active) | 
20 | CCCCOc1cc(CC2CNC(=O)N2)ccc1OC (configuration not stated) | inactive | inactive | 22.4 | inactive | inactive | inactive | inactive | inactive |  |  |  |  | 
21 | O=c1cc(-c2ccccc2F)[nH]c2cc3c(cc12)OCO3 | inactive | inactive | 15.8 | inactive | inactive | inactive | inactive | inactive |  |  |  |  | 
22 | Cc1nc2n(c(=O)c1CCN1CCC(c3noc4cc(F)ccc34)CC1)CCCC2O (configuration not stated) | inactive | inactive | 7.08 | inactive | inactive | inactive | inactive | inactive |  |  |  |  | 
23 | NCCC1CCCC(CCN)N1 (configuration not stated) | inactive | inactive | 30.6 | inactive | inactive | inactive | inactive | inactive |  |  |  |  | 
24 | NOCC(=O)O | inactive | inactive | -2.42 | inactive | inactive | inactive |  |  | inactive |  |  |  | 
25 | CC[C@@H]1Cc2cc(O)ccc2C2=C1c1ccc(O)cc1C[C@H]2CC | inactive | inactive |  | inactive | inactive | 20.7 µM (active) |  |  | inactive |  | 70.8 µM (active) | 3.55 µM (active) | 50.1 µM (active)
26 | NC(=O)CC[C@H](N)C(=O)O | inactive | inactive | -4.4 | inactive | inactive | inactive | inactive |  |  |  |  |  | 
27 | NC[C@@H]1O[C@H](c2ccccc2)Cc2c1ccc(O)c2O | inactive | inactive |  | inactive | inactive |  |  | inactive | inactive |  |  |  | 
28 | COC(=O)C1=C(C)NC(C)=C([N+](=O)[O-])C1c1ccccc1C(F)(F)F (configuration not stated) | inactive | inactive | 19.5 | inactive | inactive |  | inactive | inactive | inactive |  |  |  | 
29 | NC1(C(=O)O)CC1 | inactive | inactive | 4.84 | inactive | inactive |  | inactive | inactive | inactive |  |  |  | 
30 | CC(C)C[C@H](NC(=O)[C@H](O)[C@H](N)Cc1ccccc1)C(=O)O | inactive | inactive | 2.38 | inactive | inactive |  | inactive | inactive | inactive |  |  |  | 
31 | O=c1ccn([C@@H]2O[C@H](COP(=O)(O)OP(=O)(O)O)[C@@H](O)[C@H]2O)c(=O)[nH]1 | inactive | inactive | 17.2 | inactive | inactive |  | inactive | inactive | inactive |  |  |  | 
32 | NC1(C(=O)O)CCc2cc(C(=O)O)ccc21 (configuration not stated) | inactive | inactive | 9.78 | inactive | inactive |  | inactive | inactive | inactive |  |  |  | 
